From PubChem BioAssay (NCI)
This is part of a sample that, as a whole, favours compounds with a hit. Of some 83,000 tested, about 20% had one in any assay.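 Cells were grown in 96-well plates and exposed to the test compound at a single concentration for 48 hours; results are reported as percent growth, with values below 10 considered active.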 Values without a mark were called inactive. The source made the active and inactive calls.

Tests used:
Assay in all cases: NCI-60 one-dose screen, 48 h (100 = growth as untreated, 0 = no growth, -100 = all killed)
K-562 leukemia = conditions: 10 µM unless noted
MALME-3M melanoma = conditions: 10 µM unless noted
MDA-MB-231 breast = conditions: 10 µM unless noted
RXF 393 renal = conditions: 10 µM unless noted
SF-268 CNS = conditions: 10 µM unless noted
SF-295 CNS = conditions: 10 µM unless noted
SF-539 CNS = conditions: 10 µM unless noted
UACC-257 melanoma = conditions: 10 µM unless noted
M14 melanoma = conditions: 10 µM unless noted
HCT-15 colon = conditions: 10 µM unless noted
HT29 colon = conditions: 10 µM unless noted
SNB-75 CNS = conditions: 10 µM unless noted
SNB-19 CNS = conditions: 10 µM unless noted
U251 CNS = conditions: 10 µM unless noted
PC-3 prostate = conditions: 10 µM unless noted
SK-MEL-5 melanoma = conditions: 10 µM unless noted
UACC-62 melanoma = conditions: 10 µM unless noted
LOX IMVI melanoma = conditions: 10 µM unless noted
SK-MEL-28 melanoma = conditions: 10 µM
SK-MEL-2 melanoma = conditions: 10 µM unless noted

Compound | growth (K-562 leukemia) | growth (MALME-3M melanoma) | growth (MDA-MB-231 breast) | growth (RXF 393 renal) | growth (SF-268 CNS) [%] | growth (SF-295 CNS) | growth (SF-539 CNS) | growth (UACC-257 melanoma) | growth (M14 melanoma) | growth (HCT-15 colon) | growth (HT29 colon) | growth (SNB-75 CNS) | growth (SNB-19 CNS) [%] | growth (U251 CNS) | growth (PC-3 prostate) [%] | growth (SK-MEL-5 melanoma) | growth (UACC-62 melanoma) | growth (LOX IMVI melanoma) | growth (SK-MEL-28 melanoma) | growth (SK-MEL-2 melanoma)
CCOC(=O)c1sc(-c2ccc(OS(=O)(=O)c3ccccc3[N+](=O)[O-])c(C=O)c2)nc1C | 12.8% | 37.8% | 84% | 108% | 46.6 | 107% | 76.6% | 49.5% | 5.91% (active) | 6.3% (active) | 110% | 73.4% | 76.1 | 43% | 70 | -57.3% (active) | 64% | -6.91% (active) | 79.4% | 86.6%
CCCCCCc1cc2cc(-c3csc(/C=C/c4ccccc4)n3)c(=O)oc2cc1O | -25.8% (active) | -79.9% (active) | -8.21% (active) | -9.75% (active) | 17 | -55% (active) | -77.3% (active) | -78.3% (active) | -58.3% (active) | 18.9% | -37.8% (active) | 3.13% (active) | 55.3 | 0.326% (active) | 25.1 | -93.6% (active) | -68.3% (active) | -47.1% (active) | -96.1% (active) | -71.5% (active)
O=C(Cn1cc(COc2ncnc3c2cnn3-c2ccccc2)nn1)Nc1cccc2ccccc12 | 94.6% | 93.6% | 95% | 94.8% | 92.6 | 99.4% | 90% | 95.9% | 105% | 96.9% | 102% | 74.9% | 88.4 | 96.7% | 95.8 | 92.5% | 83.9% | 97.5% | 100% | 113%
COc1cccc2c1C=C1CCCCC3=Cc4c(OC)cccc4OC13O2 | 17.4% | 36.5% | 56.7% | 32.8% | 50.8 | 27.2% | 39.4% | 62.1% | 27.3% | 28.3% | 16.3% | -18.1% (active) | 51.3 | 30.9% | 33.7 | 50.3% | 24.2% | 32.8% | 53.6% | 48.6%
O=C1c2cc(Br)ccc2Oc2cc([N+](=O)[O-])ccc2N1c1ccc(I)cc1F | 101% | 99.8% | 101% | 94.5% | 93.1 | 98.2% | 101% | 97.6% | 91.8% | 97.7% | 99.6% | 89.5% | 94 | 94.4% | 103 | 99.2% | 87.2% | 93.5% | 113% | 101%
CC1=C(C(=O)OCC2CCN(C(=O)OC(C)(C)C)CC2)[C@H](c2cccc(Br)c2)C2=C(CC(C)(C)CC2=O)N1 | 15.8% | 26.1% | 46% | 66.3% | 33.1 | 39.9% | 41.2% | 29.1% | 29.8% | 21% | 16.7% | 47.8% | 42.5 | 30% | 17.5 | -32.8% (active) | 36.1% | 17.5% | 50.1% | 61.1%
O=C1/C(=C/c2ccc(O)cc2)COc2ccc(O)cc21 | 55.9% | 100% | 107% | 125% | 101 | 107% | 98.1% | 104% | 102% | 75.9% | 98.3% | 96.4% | 99.9 | 80% | 94.3 | 102% | 92.8% | 70.1% | 105% | 114%
CCOc1cc2c(cc1OCC)C(c1cc(C)c(O)c(C)c1)NCC2 (stereo not given) | 78.6% | 99.1% | 95.7% | 99.4% | 103 | 93.1% | 109% | 94.3% | 98.5% | 91.2% | 98% | 95.3% | 101 | 94% | 82 | 99.9% | 91.3% | 99.6% | 107% | 98.3%
CC1=C(C(=O)OCC2CCN(C(=O)OC(C)(C)C)CC2)[C@H](c2cccc(C#N)c2)C2=C(CC(C)(C)CC2=O)N1 | 24.3% | 66.1% | 59.7% | 83.2% | 52.5 | 40.5% | 48% | 70% | 50.4% | 23.7% | 30.9% | 62.5% | 51.7 | 47.6% | 59.4 | 20.5% | 43.5% | 15.2% | 68.4% | 75.3%
COc1cc(C(C)n2cc(-c3ccccc3)nn2)ccc1OC1CCCC1 (stereo not given) | 34% | 63.7% | 76% | 83.1% | 72 | 47.1% | 69.3% | 55.4% | 82.8% | 62.2% | 82.4% | 75.5% | 79.2 | 79% | 65.2 | 25.9% | 63.6% | 60.6% | 98.8% | 72.9%
Cc1ccc2cc3c(N)c4c(C)ccc(C)c4nc3nc2c1 | -18.6% (active) | -77% (active) | 7.18% (active) | 45.1% | 17.4 | -45.8% (active) | -68% (active) | -78.8% (active) | -79.1% (active) | 10.8% | 4.73% (active) | 41.2% | 80.2 | -5.79% (active) | 63.9 | 11.8% | -73% (active) | -53.8% (active) | -80.6% (active) | -33.2% (active)
O=C1/C(=C/c2cccc(O)c2)COc2ccc(O)cc21 | 7.52% (active) | 78.6% | 103% | 115% | 90.3 | 105% | 92.3% | 93.3% | 85.3% | 10.6% | 72.7% | 96.4% | 80 | 29.6% | 72.7 | 86.9% | 82.4% | -57.1% (active) | 102% | 108%
Nc1n[nH]c2ccc([C@@H]3Nc4ccc5[nH]ncc5c4[C@H]4[C@H]5CCC(C5)[C@H]43)cc12 | 9.58% (active) | 52.2% | 11.8% | 25.6% | 25 | 14% | -15.8% (active) | 69.4% | 8.3% (active) | 16.5% | 2.25% (active) | 11.4% | 33.4 | 20.1% | 25.6 | 16.9% | 40.5% | 14.7% | 57.7% | 29.5%
COc1ccc(OC)c(/C=C/C(=O)c2c(C)nc3ccccc3c2/C=C/c2ccccc2)c1 | 17% | 103% | 51.9% | 69.6% | 73.7 | 76% | 99.6% | 72% | 81.5% | 37.6% | 37.2% | 59.2% | 80.9 | 54.1% | 59.4 | 82.9% | 50.1% | 42.8% | 95.1% | 72.2%
Cc1cc2c(c(C)c1Cl)C(=O)/C(=C/c1cccc([N+](=O)[O-])c1)O2 | 99.9% | 97.1% | 92.7% | 107% | 100 | 95.1% | 95% | 88.2% | 98.9% | 99.7% | 95.4% | 102% | 96.8 | 93% | 100 | 96.6% | 82% | 102% | 102% | 97.7%
Cc1ccc(F)cc1NC(=O)c1cc(Cl)ccc1Nc1ccccc1 | 22.3% | 83% | 69.7% | 68.3% | 55 | 13.7% | 62.5% | 65.7% | 45.1% | 38.4% | 17.8% | 53.6% | 59.4 | 42.5% | 23.2 | 70.9% | 65.4% | 49.4% | 89.6% | 54.9%
